Screens as filed in PubChem BioAssay.
DT40 TDP1 CPT – growth inhibition of DT40 Tdp1-/-;hTDP1 cells with camptothecin (screen for TDP1 inhibitors) | chicken DT40 Tdp1-/-;hTDP1 cells + 20 nM CPT, ATP luminescence, 48 h | Potency, µM (highest dose often 46.2 µM), for inactives: at the top dose activity change, negative = growth inhibition, usual class: inhibitors | actives 12% (n = 420,000); note: potency is the fitted concentration of half-maximal effect; nearly all actives have a fitted effect of over 55% in size
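Chicken DT40 Tdp1-/- cells stably complemented with human TDP1 were seeded at 400 cells/well in medium containing 20 nM camptothecin, exposed to pin-transferred compounds, and grown at 37 °C for at least 48 hr. Viability was read as ATP luminescence.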
IL-1B inflam inh – inflammasome signaling inhibition, IL-1 beta readout; THP-1 LPS/ATP IL-1B secretion, AlphaLISA, 16 h; stronger effect = lower value; activity change, % at 57.5 µM; actives 4.7% (n = 360,000); in the data active = activity change below about -50%; inconclusive = mostly about -30% to -49%
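THP-1 cells pretreated 1 hr with compounds (up to 57.5 uM final), then stimulated with LPS (250 ng/mL final) plus ATP (1.25 mM final); secreted IL-1B measured by AlphaLISA after 16 hr, decreased signal indicating inhibition.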
TDP1 cell noCPT – qHTS for Inhibitors of human tyrosyl-DNA phosphodiesterase 1 (TDP1): qHTS in cells in absence of CPT; DT40 Tdp1-/- hTDP1 cells, no CPT, ATP luminescence, 48 h; Potency, µM (highest dose often 46.2 µM), inactives show at the highest dose activity change, negative = growth inhibition, actives largely listed as inhibitors; actives 15% (n = 420,000); AID 686978, 2013; note: potency is the fitted concentration of half-maximal effect; nearly all actives have a fitted effect of over 55% in size
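No-CPT arm: Tdp1-/-;hTDP1 DT40 cells (400/well) plus compounds, incubated ≥48 hr at 37 °C. Readout CellTiter-Glo luminescence.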
HT1080 IDH1KD tx – toxicity to HT-1080 IDH1 knockdown cells (counter line); HT-1080 IDH1 knockdown viability, ATP luminescence, 48 h; Potency, µM (series often up to 46.1 µM), inactives show at the top dose activity, negative = toxicity, most hits filed as cytotoxic; actives 2% (n = 360,000);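 note: potency is the fitted concentration of half-maximal effect; 0% = DMSO wells and -100% = cell-free medium wells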
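Cytotoxicity counter-line: IDH1KD HT-1080, 48 h, CellTiter-Glo. Curves classed by r2, magnitude and activity.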
HT1080NT lethal – kills 2HG-producing HT-1080-NT fibrosarcoma cells | HT-1080-NT fibrosarcoma viability, CellTiter-Glo ATP luminescence, 48 h | Potency, µM (highest dose often 46.1 µM), for inactives: top-dose activity, negative = less viability, hits mostly cytotoxic | actives 1.6% (n = 360,000) | AID 686970;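 note: NT is the 2HG producing partner of a matched IDH1 knockdown line; potency is the fitted concentration of half-maximal effect; 0% = DMSO-treated cells and -100% = media-only wells without cells; nearly all actives have a fitted effect of over 55% in size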
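Read-out is CellTiter-Glo luminescence after 10 minutes at room temperature, following 48 hours' compound treatment of HT-1080-NT cells (750 cells/well, RPMI, 5% FBS, 37 degrees C).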
12-LOX inh – ALOX12 (human) lipoxygenase inhibition; P18054; purified 12hLO, xylenol orange hydroperoxide absorbance; Potency, µM (series often up to 108 µM), inactives show at the highest dose activity change, negative = inhibition, most hits filed as inhibitors; actives 1.1% (n = 580,000); AID 1671190; note: potency is the fitted concentration of half-maximal effect
Target sequence (P18054 whole entry, looked up): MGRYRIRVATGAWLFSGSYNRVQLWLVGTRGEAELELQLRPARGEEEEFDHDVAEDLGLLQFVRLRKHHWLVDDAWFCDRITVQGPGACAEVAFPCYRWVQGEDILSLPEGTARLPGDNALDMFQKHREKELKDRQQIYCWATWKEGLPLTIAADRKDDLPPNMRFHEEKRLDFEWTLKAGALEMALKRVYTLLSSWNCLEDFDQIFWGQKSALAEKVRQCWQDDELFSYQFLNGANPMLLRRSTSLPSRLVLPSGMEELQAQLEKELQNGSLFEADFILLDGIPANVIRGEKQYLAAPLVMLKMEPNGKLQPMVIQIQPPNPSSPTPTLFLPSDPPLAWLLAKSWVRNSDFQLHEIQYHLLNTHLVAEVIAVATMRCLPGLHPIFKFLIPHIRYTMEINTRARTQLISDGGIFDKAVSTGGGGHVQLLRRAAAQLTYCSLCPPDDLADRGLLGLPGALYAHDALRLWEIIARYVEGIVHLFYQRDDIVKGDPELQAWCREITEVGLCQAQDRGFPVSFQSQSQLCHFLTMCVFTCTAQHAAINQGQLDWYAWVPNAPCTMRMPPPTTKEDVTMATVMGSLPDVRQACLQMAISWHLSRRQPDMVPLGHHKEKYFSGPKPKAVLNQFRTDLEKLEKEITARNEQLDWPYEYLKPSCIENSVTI
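Hydroperoxide product was detected by ferrous iron/xylenol orange as the 573 to 405 nm absorbance ratio. Arachidonic acid at 40 uM (final) was turned over for 30 min at room temperature by 150 nM human 12hLO, pH 7.0 Hepes buffer, after 15 min compound preincubation.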
Numbers without * were called inactive; ? = inconclusive; . = no result shown; ! = not confirmed by another sample; [ ] = another dose, or the depositor's remark. This excerpt belongs to a sample that is enriched for hits. Unless noted, calls come from the whole dose curve; as a rule, active = well fitted curve in the direction sought with a large enough effect; inconclusive = small, poorly fitted or top-dose-only effect, or another doubt; inactive = no such curve, though single readings can be large; an effect the other way counts as inactive or inconclusive. Unless noted, % is set by controls: 0 for no effect and ±100 for the full control effect.

SMILES	DT40 TDP1 CPT	IL-1B inflam inh	TDP1 cell noCPT	HT1080 IDH1KD tx	HT1080NT lethal	12-LOX inh
O=C(/C=C/c1ccc(S(=O)(=O)N2CCOCC2)cc1)NC(=S)NCCCn1ccnc1	?	-75*	?	?	-19%	6%
CN(/N=C/c1cc(Cl)cc(Cl)c1O)C(=S)NC(C)(C)C	?	0	16µM*	-20%	?	405%
CCOc1ccc(C(=O)/C=C/c2ccccc2C(F)(F)F)cc1	-23%	0	-9%	3%	14%	0%
COc1cccc(-n2nnc3c(=O)n(C/C=C/c4ccccc4)cnc32)c1	-25%	5	-29%	0%	-7%	18%
COc1cc2nc(N(CCN(C)C)C(=O)c3ccc4ccccc4c3)sc2cc1OC	-21%	-13	-3%	1%	14%	.
O=C(CCCc1c[nH]c2ccccc12)NCC12CC3CC(CC(C3)C1)C2	.	.	.	.	.	-20%
CC(=NNc1nc2ccccc2s1)c1ccncn1	0.1µM*	-94*	0.15µM*	?	?	20%
CCCNC(=O)NC(=O)COC(=O)c1ccc(S(=O)(=O)N(C)c2ccccc2OC)cc1	29µM*	27	21µM*	-18%	-10%	5%
COCCNc1nc(Oc2cccc3ccccc23)c2sccc2n1	12µM*	14	16µM*	?	?	1%
CC1(C(=O)NCc2ccncc2)CCc2cnc(NCc3ccccc3)nc21 (stereo not drawn)	.	.	.	.	.	32%[176 µM]
Cc1cc(C)c(/C=C/c2onc(C)c2S(=O)(=O)N2CCC(C(=O)Nc3ccc(Cl)c(C(F)(F)F)c3)CC2)c(C)c1	4.1µM*	.	5.8µM*	.	.	-20%
COc1ccc(-c2csc(N(CCCN(C)C)C(=O)c3ccc(C(C)(C)C)cc3)n2)cc1	?	-80*	?	16µM*	?	-17%
O=C(NCCc1ccc(Cl)cc1)c1cnc2sc(N3CCCC3)nn2c1=O	6.5µM*	.	4.1µM*	.	.	-23%
O=C(Cc1ccc(C(F)(F)F)cc1)N1CC(COc2ccccc2)C2(C1)CN(C(=O)c1cn[nH]c1)C2 (stereo not drawn)	.	.	.	.	.	44%
CN(Cc1nccn1C)C(=O)c1ccc2nc(Cc3ccccc3F)oc2c1	-3%	4	18%	11%	7%	1%
O=C(c1ccc(Cl)cc1)N1CC2(CCN(C3CCCCC3)CC2)Cc2ccccc21	.	.	.	.	.	-2%[6.33 µM]
Cc1ccc2[nH]c(=O)c(CN(Cc3ccccc3)C(=S)NCCCN(C)C)cc2c1	?	-87*	?	16µM*	18µM*	?
Cc1ccc(CN(Cc2ccco2)C(=O)c2ccc(Cl)cc2)o1	-27%	.	?	.	.	-26%
CC(C)Cc1nc(N2CCOCC2)c(C#N)c2c1CCCC2	.	.	.	.	.	-13%
C(=C\c1nc2ccccc2s1)/c1ccc2c(c1)OCO2	?	.	11µM*	.	.	.
Cn1cccc1Cc1nnc(SCC(=O)Nc2nccs2)n1CCc1ccccc1	21µM*	?	?	-14%	-16%	182%
O=C(CN(Cc1ccco1)Cc1cccs1)N1CCN(S(=O)(=O)c2cccc(F)c2)CC1	23µM*	-24	18µM*	-17%	-1%	-1%
O=C1Nc2ccccc2/C1=C/c1csc(-c2ccccc2)n1	.	.	.	.	.	12%
CCCC1CCC(c2ccc(/C(N)=N/O)cc2)CC1 (stereo not drawn)	?	?	15µM*	-29%	-30%	79%
COc1ccc(CCNc2nc(SCc3ccccc3F)nc3ccccc23)cc1OC	3.7µM*	.	3.7µM*	.	.	0%
SMILES	DT40 TDP1 CPT	IL-1B inflam inh	TDP1 cell noCPT	HT1080 IDH1KD tx	HT1080NT lethal	12-LOX inh
CCN(c1ccccc1)S(=O)(=O)c1c(-c2ccc(C)cc2)csc1C(=O)OC	18µM*	.	15µM*	.	.	2%
COc1cc(OC)nc(Oc2ccccc2C(=O)Oc2ccc(Cl)cc2)n1	?	3	16µM*	-19%	-5%	-5%
COc1ccc(NC(=O)CC2Nc3cc(C)c(C)cc3NC2=O)c([N+](=O)[O-])c1 (stereo not drawn)	?	-6	5.8µM*	-3%	-1%	-10%
CCc1ccc(C(=O)c2cn(CC(=O)Nc3cc(C)ccc3C)c3nc(C)ccc3c2=O)cc1	-13%	.	-13%	.	.	?
CS(=O)(=O)Nc1cccc(-c2nc(Nc3ccc(F)cc3)c3ccccc3n2)c1	5.8µM*	.	4.1µM*	.	.	?
Cc1ccc(S(=O)(=O)NC[C@H]2O[C@@H](CC(=O)NCCN3CCOCC3)[C@H](O)[C@@H]2O)cc1	.	.	.	.	.	-64%
CC(O)C1CCC2C3CC[C@H]4CC(O)CCC4(C)C3CC3(OCCO3)C12C (stereo partly drawn)	-29%	6	21µM*	-6%[9.24 µM]	-9%	-20%
CNC(=O)Cn1c(C)cc(=O)c2cccc(OC)c21	20%	8	-2%	-1%	3%	25%
CCCNC(=O)NC(=O)COC(=O)c1csc(NCCC(C)C)n1	.	.	.	.	.	-25%
Cc1ccc(C(C)C)c(OCC(=O)Nc2ccc3c(c2)nc(CN2CCCC2)n3C)c1	?	-50*	15µM*	23µM*	16µM*	22%
COc1ccc(C(=O)/C=C2/C(=O)Nc3ccccc32)c(OC)c1	4.1µM*	-101*	2.6µM*	23µM*	18µM*	?
Cc1ccc(CNc2nc(-c3ccco3)nn2S(C)(=O)=O)o1	.	.	.	.	.	-25%
CCC/C(O)=C1\C(=O)CC(c2ccccc2)CC1=NCCc1c(C)[nH]c2ccccc12 (stereo not drawn)	?	?	?	-8%	8%	32%
